Source: PubChem BioAssay AID1467 (National Center for Advancing Translational Sciences (NCATS), 2008)
Fewer than 10 of roughly 230,000 compounds were called active. Calls come from the whole dose curve; as a rule, active = well fitted curve in the direction sought with a large enough effect; inconclusive = small, poorly fitted or top-dose-only effect, or effect the other way, or another doubt; inactive = no such curve, though single readings can be large or run the other way. The list is a sample of the results.

Target: Alpha-galactosidase A (Homo sapiens) (UniProt P06280)
Assay: qHTS Assay for Inhibitors of Human alpha-Galactosidase at pH 4.5.
Conditions: purified enzyme, 4-MU-alpha-Gal fluorescence; series mostly up to 105 µM
Description: NIH Chemical Genomics Center [NCGC]
NIH Molecular Libraries Probe Production centers Network [MLPCN]
Assay Submitter (PI): Wei Zheng
Alpha-galactosidase is a homodimeric glycoprotein that hydrolyzes the terminal alpha-galactosyl moieties from glycolipids and glycoproteins. Deficiency of this enzyme results in Fabry Disease with progressive accumulation of globotriaosylceramide and other glycosphingolipids in vascular endothelial cells that causes renal failure, myocardial infarction and stroke, and premature death in patients. It has been reported that the improper folding and trafficking of alpha-galactosidase resulting from the genetic mutations may account for a significant numbers of Fabry patients. […] We optimized this alpha-galactosidase assay in 1536-well plate format for identifying the novel small molecule inhibitors with the structures other than the sugar analogs in order to develop the new pharmacological chaperones. Although this assay has the same protocol as PubChem AID 992, this is a separate project and, therefore, is published as a separate assay
NCGC Assay Protocol Summary:
This is a fluorogenic enzyme assay with 4-Methylumbelliferyl alpha-D-galactopyranoside as the substrate and human […] as the enzyme preparation. Upon the hydrolysis of this fluorogenic substrate, the resulting product, […]. 4-Methyllumbelliferone, can be excited at 365 nm and emits at 440 nm. This fluorescence which can be detected by a standard fluorescence plate reader. Data were normalized to the controls for basal activity (without enzyme) and 100% activity (with enzyme). In the AC50 values were determined from concentration-response data modeled with the standard Hill equation.
Assay buffer: 50 mM citric acid (titrated with potassium phosphate to pH 4.5), 0.005% Tween-20, pH 4.5. (pH 4.5 is an optimal condition for this enzyme assay)
1536-well assay protocol for the human alpha-galactosidase:
(1) Add 2 ul/well of enzyme (12 nM final)
(2) Add 23 nL compounds in DMSO solution. The final titration was 0.7 nM to 77 uM.
(3) Add 1 ul of substrate (400 uM final)
(4) Incubate at room temperature for 20 min.
(5) Add 2 ul stop solution (1M NaOH and 1M Glycine mixture, pH 10)
(6) Detect the assay plate in a ViewLux plate reader (PerkinElmer) with Ex=365 nm and Em=440nm.
Keywords: MLSMR, MLPCN, NIH Roadmap, qHTS, NCGC, : Alpha-galactosidase, Fabry Disease, pharmacological chaperone, chaperone therapy

Alpha-galactosidase A (Homo sapiens), sequence (P06280 whole entry, looked up): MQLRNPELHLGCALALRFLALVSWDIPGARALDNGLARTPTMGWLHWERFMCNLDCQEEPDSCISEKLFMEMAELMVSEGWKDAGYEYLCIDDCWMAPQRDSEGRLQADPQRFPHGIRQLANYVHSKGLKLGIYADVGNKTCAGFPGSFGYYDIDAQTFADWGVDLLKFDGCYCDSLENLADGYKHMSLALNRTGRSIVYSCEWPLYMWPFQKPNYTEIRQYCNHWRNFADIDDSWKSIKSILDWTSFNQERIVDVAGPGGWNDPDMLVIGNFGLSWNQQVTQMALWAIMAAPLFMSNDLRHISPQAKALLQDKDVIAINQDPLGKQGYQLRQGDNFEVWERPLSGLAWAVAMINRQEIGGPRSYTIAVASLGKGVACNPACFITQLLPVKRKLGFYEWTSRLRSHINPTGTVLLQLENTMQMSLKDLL

Row | SMILES | activity change, negative = inhibition
1 | O=C(Nc1ccc(Br)cn1)C1CCN(S(=O)(=O)c2cccs2)CC1 | inactive
2 | Cc1c(/C=N\NC(=O)c2cc3ccccc3o2)c2ccccc2n1C | inactive
3 | Nc1cccc(S(=O)(=O)Nc2ccc(SC(F)F)cc2)c1 | inactive
4 | COc1ccc(-n2cc(CNC3CCOCC3)c(-c3cccc(F)c3)n2)cc1 | inactive
5 | Cc1cc(NC(=O)CSCc2nc(-c3cccc(Cl)c3)oc2C)no1 | inactive
6 | CCCCC/C=C\C[C@H](O)/C=C/C=C/C=C/[C@@H](O)CCCC(=O)O | inactive
7 | N#CCSc1nn(-c2ccc(F)cc2)c(=S)s1 | inactive
8 | Cc1nnc(NC(=O)CCC(=O)N2CCC(C)CC2)s1 | inactive
9 | CCCNC(=O)c1c(Cl)cnn1-c1ccc(C)cc1 | inactive
10 | COC(=O)C/C=C/[C@@H](C)[C@H](NC(=O)OCC(Cl)(Cl)Cl)c1ccccc1 | inactive
11 | CC1(OC(=O)c2ccc(Cl)nc2)C(=O)Cc2cc(-c3ccsc3)ncc2C1=O (stereo not given) | inactive
12 | CC(=O)c1ccc(N2CCN(CC(=O)Nc3ccccc3N3CCOCC3)CC2)cc1 | inactive
13 | CCCc1ccc(OCc2ccc(C(=O)N/N=C/c3cccc([N+](=O)[O-])c3)o2)c(OC)c1 | inactive
14 | C/C=C1\C2C=C(C)CC1(N)c1ccc(=O)[nH]c1C2 (stereo not given) | inactive
15 | CCOC(=O)C1=C(O)/C(=C/c2cc(C)n(-c3ccccc3)c2C)N=C1C | inactive
16 | CC[C@H](C)[C@@H](NC(=O)O[C@@H]1C(=O)c2cc(OC)ccc2O[C@H]1c1cccc(OC)c1)C(=O)OC | inactive
17 | Cc1cc(C)cc(C(=O)NCC(=O)OCC(=O)N2CCCCC2)c1 | inactive
18 | O=C(CN1CCCCCC1)NCCN1C(=O)S/C(=C\c2ccccc2Cl)C1=O | inactive
19 | Cc1ccccc1-c1ccc(C(=O)O)s1 | inactive
20 | Cc1nc(-c2ccccc2)sc1-c1nnc(C2CC2)o1 | inactive
21 | O=c1c(O)c(Br)ccc2c(Br)c(O)c(O)c(O)c12 | inactive
22 | O=C(CSc1nc2ccccc2o1)N/N=C/c1ccccc1C(=O)O | inactive
23 | COc1cc(/C=C(/NC(=O)c2ccccc2)C(=O)Nc2cccc(O)c2)c([N+](=O)[O-])cc1OC | inactive
24 | CN(CCc1cnn(C)c1)Cc1cn(C)nc1-c1ccccc1F | inactive
25 | CC1=C2[C@@H](O)[C@H]([C@@H](C)C(=O)NCCC(C)C)CC[C@@]2(C)C=CC1=O | inactive
26 | CC/C=C\C/C=C\C/C=C\C/C=C\C/C=C\C/C=C\CCC(=O)NC(C)C(=O)O (stereo not given) | inactive
27 | CCn1c(COc2c(C)cccc2C)nnc1SCc1nc2ccccc2c(=O)[nH]1 | inactive

Row | SMILES | activity change, negative = inhibition
28 | Cc1ccnc(NC(=O)CCC(=O)N(CC(=O)NCc2ccccc2)Cc2ccco2)c1 | inactive
29 | Cc1nc2c(ncn2-c2ccccc2)c(=O)n1NC(=O)CN1CCCC1 | inactive
30 | CC(=O)Nc1sc2c(c1C(c1cccc(F)c1)N1CCN(CCO)CC1)CCCC2 (stereo not given) | inactive
31 | CCCCC[C@H](O)/C=C/[C@@H]1[C@@H](CC(=O)CCC(=O)O)[C@@H](O)C[C@H]1O | inactive
32 | O=C1C=C(c2ccccc2)CCC1 | inactive
33 | COc1ccc(NC(=O)C2CCC(CNc3c(N4CCCCC4)c(=O)c3=O)CC2)c(OC)c1 (stereo not given) | inactive
34 | COc1ccc(N2CCN(Cc3nnc(-c4ccccc4)o3)CC2)cc1 | inactive
35 | CC/C=C\C/C=C\C/C=C\C/C=C\C/C=C\C/C=C\CCC(=O)NCCc1ccc(O)c(O)c1 | inactive
36 | CCOC(=O)C1=NO[C@@]2(C=C(Br)C(=O)[C@H]3O[C@H]32)C1 | inactive
37 | C=CCn1c(CCNC(=O)c2cccs2)n[nH]c1=S | inactive
38 | Cc1ccccc1NC(=O)c1ccc(COc2ccc3c(C)cc(=O)oc3c2)cc1 | inactive
39 | COC(=O)Cc1ccc(Oc2ncc(C(F)(F)F)cc2Cl)cc1 | inactive
40 | CONc1nc2nonc2nc1NOC | inactive
41 | CCCCCCCCCCCCC(NC(C)=O)(C(=O)OCC)C(=O)OCC | inactive
42 | CCN(CC)CC(=O)Nc1sc2c(c1C(=O)c1ccccc1C)CCC2 | inactive
43 | CCCCNC(=O)C1CCCN(S(=O)(=O)c2ccc(S(=O)(=O)NCC(C)C)cc2)C1 (stereo not given) | inactive
44 | CCOc1cc(NC(=O)CCl)c(OCC)cc1NC(C)=O | inactive
45 | CCn1c(CN2C(=O)CSc3ccccc32)n[nH]c1=S | inactive
46 | CCOC(=O)N1CCN(c2cc(C)c([N+](=O)[O-])cc2F)CC1 | inactive
47 | Cc1noc(C)c1C(=O)N(CC(=O)NC1CCCC1)Cc1ccccc1F | inactive
48 | CC(C)Oc1ccc(CCc2nnc(SCC(=O)O)n2-c2ccccc2)cc1 | inactive
49 | Cc1ccccc1CSc1nnc(CCCCCNC(=O)OC(C)(C)C)o1 | inactive
50 | Cc1ccccc1CCN(CC(=O)NC1CCCCC1)C(=O)c1csnn1 | inactive
51 | CCc1c(O)nc(SCC(=O)Nc2ccccc2)n(C(C)CC)c1=O (stereo not given) | inactive
52 | COc1ccc(NC(=O)c2ccccc2[N+](=O)[O-])cc1OC | inactive
53 | CC(C)(C)c1nnc(NC(=O)C2c3ccccc3Oc3ccccc32)s1 | inactive
54 | O=C(Nc1ccc(N2CCOCC2)nc1)c1c(F)cccc1F | inactive

Row | SMILES | activity change, negative = inhibition
55 | COc1ccc(/C=C/CN2CCCC(C(=O)c3cc(F)ccc3F)C2)cc1 (stereo not given) | inactive
56 | Cc1cccc(CN2CCN(Cc3cnn(-c4ccccc4F)c3)CC2CCO)n1 (stereo not given) | inactive
57 | CCCCc1ccc(NC(=S)NCCCN2CCOCC2)cc1 | inactive
58 | C=CCC(C)(O)c1ccco1 (stereo not given) | inactive
59 | COc1c(O)cc2oc(-c3ccc(O)c(O)c3)cc(=O)c2c1O | inactive
60 | O=C1OCCN1C(=O)[C@H]1[C@H](c2ccc(F)cc2)C(c2ccccc2)=NN1c1ccc(Br)cc1 | inactive
61 | C=C(C)C(=O)c1ccc(F)cc1 | inactive
62 | CC(C)(C)OC(=O)NCCCCC1=CC2=CC(=O)C(C)(OC(=O)c3cccs3)C(=O)C2=CO1 (stereo not given) | inactive
63 | C=C(C(C)=O)C(O)c1cccs1 (stereo not given) | inactive
64 | COc1ccc(C(=O)OCC(=O)NC(=O)CCSc2ccccc2)cc1 | inactive
65 | Cc1ccc(N2C(=O)C(CC(=O)Nc3cccc(F)c3)N(CCc3ccncc3)C2=O)cc1 (stereo not given) | inactive
66 | CCCCCCCCn1c2c(c(=N)c3c1CCC3)CCCC2 | inactive
67 | CN(c1ccc2nc3ccccc3c(=O)n2n1)C1CCCCC1 | inactive
68 | Cc1ccc(Nc2nc(N)nc(CN3CCN(Cc4ccccc4)CC3)n2)cc1Cl | inactive
69 | Cc1ccc(NC(=O)c2csc3c2CCCC3)cc1 | inactive
70 | C=CC(C1=CC(=O)C=CC1=O)c1ccc(O)cc1 (stereo not given) | inactive
71 | Cc1nc(NC(=O)C2CCCCC2)sc1C | inactive
72 | c1ccc(CN=C2Nc3ccccc3CS2)nc1 | inactive
73 | O=C(CSc1nnc(-c2ccncc2)n1-c1ccc(Cl)cc1)Nc1ccc(C(=O)O)cc1 | inactive
74 | C[C@H]1Cc2c(-c3ccccc3)nc3c(c2CO1)CN(C(=O)C1CC1)CC3 | inactive
75 | O=c1c2c(nc3cc(-c4cccc(Cl)c4)[nH]n13)CCCC2 | inactive
76 | CC(C)C1=CC2=CC[C@H]3[C@](C)(C(=O)O)CCC[C@]3(C)C2CC1 (stereo not given in full) | inactive
77 | COc1ccc(CCNC2=CC(=O)CC(C)(C)C2)cc1 | inactive
78 | O=C(CC(=O)N/N=C\c1cccc(Cl)c1Cl)NCc1ccccc1 | inactive
79 | COc1cc(NC(=O)c2cncc(-c3ccc(C#N)cc3)c2)cc(C(=O)Nc2cccc(C(F)(F)F)c2)c1 | inactive
80 | COc1cccc(-c2cc(=O)c3cc(NC(=O)c4ccc(C)cc4)ccc3[nH]2)c1 | inactive
81 | Cc1nc(-c2ccc(Cl)cc2)sc1C1(C)CC(c2ccccc2F)=NO1 (stereo not given) | inactive

Row | SMILES | activity change, negative = inhibition
82 | COc1ccc(/C=C2\NC(=O)[C@@H]3Cc4ccccc4CN3C2=O)cc1 | inactive
83 | CC(C)Cc1nc(Nc2ccc(S(=O)(=O)N3CCCC3)cc2)c2nnn(Cc3ccccc3)c2n1 | inactive
84 | NC(=O)COc1ccc(C23CC4CC(CC(C4)C2)C3)cc1 | inactive
85 | COc1ccc(OC)c(S(=O)(=O)Nc2cccc(-c3ccc4nncn4n3)c2)c1 | inactive
86 | COC(=O)C1=C(C(=O)OC)C(c2cc([N+](=O)[O-])ccc2O)c2sc(=O)[nH]c2S1 (stereo not given) | inactive
87 | CCCCNS(=O)(=O)c1ccc2nc(SCC(=O)Nc3cc(C)cc(C)c3)[nH]c2c1 | inactive
88 | CCOC(=O)C1=C(C)c2ccccc2OC1C(=O)OCC (stereo not given) | inactive
89 | O=C(COc1cc(Cl)c(Cl)cc1Cl)NC(=O)NC1CCCC1 | inactive
90 | COc1ccc(-c2c(C)cc3oc(=O)cc(-c4ccccc4)c3c2C)cc1C=O | inactive
91 | CCCCCCCCCCCCN1C(=O)CSC1c1cccnc1 (stereo not given) | inactive
92 | C=C(C(C)=O)C(O)c1ccc([N+](=O)[O-])cc1 (stereo not given) | inactive
93 | C=CCOC(=O)NC(c1ccc(F)c(F)c1)C(C(=O)COC)C(=O)OC (stereo not given) | inactive
94 | COc1ccc(-c2nc3c(c4c2C[C@H](c2ccccc2)OC4)CN(C(=O)c2cccnc2)CC3)c(C)c1 | inactive
95 | COC(=O)C1(C(C)=O)CC2=CC[C@H]3C(=O)N(c4ccccc4)C(=O)[C@H]3[C@@H]2Cc2ccccc2[C@@H]1C[N+](=O)[O-] (stereo not given in full) | inactive
96 | Cc1cccc(-c2nc3ccccc3c(=O)n2NC(=O)Cc2ccc(Cl)cc2)c1 | inactive
97 | O=C(NCc1ccco1)O[C@@H]1C(=O)c2cc(Br)ccc2O[C@H]1c1ccc2c(c1)OCO2 | inactive
98 | O=C(O)CC(Cc1ccccc1)C(=O)Nc1ccc([N+](=O)[O-])cc1 (stereo not given) | inactive
99 | OC[C@H]1O[C@@H](n2cnc3c(N[C@H]4CC5CCC4C5)ncnc32)[C@H](O)[C@@H]1O (stereo not given in full) | inactive
100 | COc1cccc([C@@H]2Oc3ccc(Br)cc3C(=O)[C@H]2OC(=O)NCCc2ccc(OC)c(OC)c2)c1 | inactive
101 | CCOC(=O)C1C/C(=C\C(C)=O)c2cccc(C(F)(F)F)c2O1 (stereo not given) | inactive
102 | C/C(Nc1ccc2oc(=O)ccc2c1)=C1/C(=O)CC2[C@@H]1C2(C)C (stereo not given in full) | inactive
103 | O=C(NNC(=S)NC1CC2CCC1C2)c1ccc(Cl)cc1 (stereo not given) | inactive
104 | COc1cc(NC(=O)c2ccc3c(c2)OCO3)ccc1NC(=O)c1cccs1 | inactive
105 | CC(=O)Nc1ccc(NC(=O)CSc2ncnc3c2cnn3Cc2ccccc2)cc1 | inactive
